Experimental data from PubChem BioAssay.
Values joined by “and” are separate entries in the source; they are usually repeats but may differ in a detail not shown here. Identical values can stand only once. Inconclusive results are not listed. Active and inactive are the calls of the source.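 How the source made its calls, unless noted: active means compounds whose cell count with miR-34 switched on is under 0.7 times the count with it off; inactive means the rest.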

Columns and labels:
[1] = compounds altering circadian rhythm period length – cell-based, LOPAC library, luminescence reporter (AID 2774; call rule not given here;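 further: values are relative to mean of DMSO wells on each plate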); conditions: circadian reporter cells, at 7 µM, actives lie on both sides
[2] = test system: Hepatitis C virus NS3 helicase; test: blockers of NS3h binding to ssDNA – biochemical, fluorescence polarization, LOPAC1280 library, primary screen (AID 687035; in the data active means inhibition above about 37%); conditions: Purified HCV NS3 helicase, Cy5-dT15 ssDNA binding fluorescence polarization; stronger effect = higher value; concentration not given here
[3] = compounds altering Cy5-DNA-NS3h complex signal – biochemical, LOPAC1280, artefact control for HCV NS3 helicase inhibitor project (AID 687037; call rule not given here); conditions: Cy5-DNA-NS3h complex fluorescence interference counterscreen
[4] = viability loss with induced miR-34 in A549 – imaging, A549 dox-inducible miR-34, nuclei and caspase counts, primary screen (AID 1347080); conditions: A549 miR-34 inducible, Hoechst nuclei count, 48 h
[5] = galactose survival enhancers in mitochondrial complex I cybrids – cell-based, galactose medium, ATP luminescence, primary screen (AID 1645843;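 active means z-score of at least 1.8 in each of two replicates, scored against plate mean and spread of sample wells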;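 further: positive z means more ATP and so rescue of galactose-driven cybrid death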); conditions: complex I mutant cybrid cells, 72 h, stronger effect = higher value
[6] = target: ATP-dependent translocase ABCB1 (Homo sapiens) (UniProt P08183); test: P-glycoprotein substrate transport blockade – cell-based (AID 377; in the data active means fluorescence slope change above about 50%); conditions: MDR1-expressing cells, fluorescent substrate accumulation slope; stronger effect = higher value; concentration not given here
[7] = compounds altering viability of human ES cells (AID 493140; call rule not given here;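 further: cells exposed to compounds for four days before counting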); conditions: human embryonic stem cell survival screen; stronger effect = higher value
[8] = P. berghei load reduction in hepatocytes – cell-based, HepG2, luciferase luminescence, HepG2 viability, primary screen (AID 624349; in the data active means parasite load remaining mostly below about 12%, no sharp cut-off; inactive means mostly above about 10%;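 further: 100% = mean of DMSO negative control wells on the same plate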); conditions: P. berghei liver stage in HepG2, luciferase luminescence, concentration not given here; parasite load remaining: stronger effect = lower value; viability: measured here: HepG2 viability without parasites
[9] = stronger effect = lower value, cell number ratio, induced over uninduced
[10] = measured here: relative caspase fold change +Dox/-Dox
[11] = measured here: total cells with miR-34 induction, stronger effect = lower value
[12] = measured here: total cells without miR-34 induction

Chain of ATP-dependent translocase ABCB1 (Homo sapiens) (P08183 whole entry, looked up): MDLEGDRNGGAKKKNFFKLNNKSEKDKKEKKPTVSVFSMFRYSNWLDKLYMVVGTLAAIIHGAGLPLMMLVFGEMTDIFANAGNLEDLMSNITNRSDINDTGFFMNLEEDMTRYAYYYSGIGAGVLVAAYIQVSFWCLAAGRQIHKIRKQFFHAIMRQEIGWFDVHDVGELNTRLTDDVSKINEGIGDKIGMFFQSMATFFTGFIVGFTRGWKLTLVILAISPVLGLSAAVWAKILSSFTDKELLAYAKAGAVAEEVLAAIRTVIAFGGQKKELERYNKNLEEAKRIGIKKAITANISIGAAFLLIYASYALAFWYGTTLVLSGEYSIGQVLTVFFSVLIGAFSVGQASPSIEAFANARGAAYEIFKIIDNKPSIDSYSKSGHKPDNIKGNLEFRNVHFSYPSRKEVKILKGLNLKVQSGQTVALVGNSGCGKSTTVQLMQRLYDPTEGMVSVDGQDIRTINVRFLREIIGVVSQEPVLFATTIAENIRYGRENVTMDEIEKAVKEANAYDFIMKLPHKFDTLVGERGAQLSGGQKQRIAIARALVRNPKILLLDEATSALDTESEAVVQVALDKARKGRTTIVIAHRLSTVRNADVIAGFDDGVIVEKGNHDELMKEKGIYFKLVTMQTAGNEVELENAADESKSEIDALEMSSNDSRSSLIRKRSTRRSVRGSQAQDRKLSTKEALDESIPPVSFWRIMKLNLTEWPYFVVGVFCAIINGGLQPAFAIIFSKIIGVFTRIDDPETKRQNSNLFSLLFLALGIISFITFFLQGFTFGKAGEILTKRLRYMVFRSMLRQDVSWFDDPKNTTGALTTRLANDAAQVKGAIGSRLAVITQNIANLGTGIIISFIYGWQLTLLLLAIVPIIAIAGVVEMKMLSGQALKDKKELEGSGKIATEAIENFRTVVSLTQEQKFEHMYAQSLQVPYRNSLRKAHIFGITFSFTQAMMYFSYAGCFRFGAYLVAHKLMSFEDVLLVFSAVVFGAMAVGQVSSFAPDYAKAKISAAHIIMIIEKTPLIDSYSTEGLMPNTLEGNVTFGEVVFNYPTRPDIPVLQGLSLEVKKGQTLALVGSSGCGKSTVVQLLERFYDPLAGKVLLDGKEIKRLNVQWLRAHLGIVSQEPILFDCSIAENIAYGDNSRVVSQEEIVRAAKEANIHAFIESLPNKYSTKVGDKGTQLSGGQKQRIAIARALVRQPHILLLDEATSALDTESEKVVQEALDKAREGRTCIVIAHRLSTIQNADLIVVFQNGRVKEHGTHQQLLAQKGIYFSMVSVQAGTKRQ

| SMILES | period change [1] | inhibition [2] | fluorescence ratio (interference) [3] | fold change [4, 9] | fold change [4, 10] | cell count [4, 11] | cell count [4, 12] | z-score [5] | fluorescence slope change [6] | survival [7] | parasite load remaining [8] | viability [8] |
| --- | --- | --- | --- | --- | --- | --- | --- | --- | --- | --- | --- | --- |
| NC(N)=N[C@@H](CCC(=O)O)C(=O)O | 0.01 h (inactive) | -3% (inactive) | 1 (inactive) | 0.954 (inactive) and 0.929 (inactive) | 1.36 and 1.31 | 9760 and 6110 | 10200 and 6580 | 0.175 (inactive) | – | – | – | – |
| C[N+](C)(C)CCOP(=O)(O)OP(=O)([O-])OC[C@H]1O[C@@H](n2ccc(N)nc2=O)C(O)[C@H]1O (some centres not stated) | – | -3% (inactive) | 1 (inactive) | 1.01 (inactive) | 1.19 | 10900 | 10800 | 0.115 (inactive) | – | – | – | – |
| Nc1nc(SCc2ccc([N+](=O)[O-])cc2)c2ncn([C@@H]3O[C@H](CO)[C@H](O)C3O)c2n1 (some centres not stated) | -0.105 h (inactive) | -2% (inactive) | 0.9 (inactive) | 1.08 (inactive) | 0.784 | 10100 | 9310 | -0.085 (inactive) | – | – | – | – |
| COc1ccc2c(OC)c3ccoc3nc2c1OC | – | – | – | 0.86 (inactive) | 1.16 | 8660 | 10100 | – | 16.3% (inactive) | 3.67 (inactive) | 157% (inactive) | 95.8% |
| COc1cc(=O)n(C)c2c(OCC(O)C(C)(C)O)cccc12 (configuration not stated) | -0.165 h (inactive) | – | – | 0.801 (inactive) | 1.04 | 8320 | 10400 | – | -8.1% (inactive) | 2.75 (inactive) | 88% (inactive) | 97.7% |
| NC[C@H]1O[C@@H](n2cnc3c(N)ncnc32)[C@H](O)[C@@H]1O | – | -3% (inactive) | 1 (inactive) | 1.07 (inactive) | 1.37 | 9860 | 9210 | 1.03 (inactive) | – | – | – | – |
| N.N.N.N.N.N.N.N.N.N.N.N.N.N.O.O.[Cl-].[Cl-].[Cl-].[Cl-].[Cl-].[Cl-].[Ru+4].[Ru+5].[Ru+5] | 0.18 h (inactive) | -98% (inactive) | 0 (active) | 1.03 (inactive) | 0.871 | 10700 | 10400 | -0.735 (inactive) | – | – | – | – |
| O=C(O)CCC/C=C\C[C@@H]1[C@@H](/C=C/[C@@H](O)COc2cccc(C(F)(F)F)c2)[C@H](O)C[C@@H]1O | – | – | – | 0.964 (inactive) and 1.06 (inactive) | 2.48 and 1.05 | 5470 and 6950 | 5680 and 6530 | – | – | 118 (inactive) | – | – |
| CCCCCCCCCCCCCCC(F)C(=O)O (configuration not stated) | – | – | – | 0.989 (inactive) and 1.01 (inactive) | 1.15 and 0.824 | 6040 and 6340 | 6110 and 6280 | – | – | 81.6 (inactive) | – | – |
| Cc1n[nH]c(=O)[nH]c1=O | – | – | – | 0.871 (inactive) | 1.41 | 8710 | 10000 | – | 50.5% (active) | 3.58 (inactive) | 54.2% (inactive) and 83.7% (inactive) | 111% and 75.4% |
| CCCCCC(=O)/C=C/[C@H]1[C@H](O)CC(=O)[C@@H]1C/C=C\CCCC(=O)O | – | – | – | 0.973 (inactive) | 1.18 | 6130 | 6300 | – | – | 92.3 (inactive) | – | – |
| CCCCCC(O)/C=C/C=O (configuration not stated) | – | – | – | 0.954 (inactive) | 1.27 | 5280 | 5530 | – | – | 101 (inactive) | – | – |
| C=C1CC[C@H](O)C/C1=C/C=C1\CCC[C@]2(C)[C@@H]([C@H](C)CC[C@@H](O)C(C)(C)O)CC[C@@H]12 | – | – | – | 1.03 (inactive) | 1.15 | 5660 | 5500 | – | – | 80.4 (inactive) | – | – |
| CCCCC[C@H](O)/C=C/[C@@H]1[C@H]2C/C(=C/CCCC(=O)O)C[C@H]2C[C@H]1O | – | – | – | 0.942 (inactive) | 1.29 | 5920 | 6280 | – | – | 59.9 (inactive) | – | – |
| CCCCC[C@H](O)/C=C/[C@@H]1[C@@H](C/C=C\CCCC(=O)O)[C@H]2CO[C@@H]1C2 | – | – | – | 0.992 (inactive) | 1.22 | 5990 | 6040 | – | – | 104 (inactive) | – | – |
| O=C(O)CCC/C=C\C[C@H]1C(=O)C[C@@H](O)[C@@H]1/C=C/[C@@H](O)CCc1ccccc1 | – | – | – | 0.93 (inactive) and 0.922 (inactive) | 1.16 and 1.61 | 5630 and 5680 | 6050 and 6160 | – | – | 102 (inactive) | – | – |
| CCCCCCCCCCCCCCCCCCOC[C@H](COP(=O)([O-])OCC[N+](C)(C)C)OC(C)=O | – | – | – | 0.968 (inactive) and 1 (inactive) | 1.1 and 0.859 | 5740 and 5730 | 5930 and 5720 | – | – | 83.4 (inactive) | – | – |
| CCCCCCCCCCCCCC(=O)N[C@H](C)[C@@H](O)c1ccccc1 | – | – | – | 1.02 (inactive) | 1.49 and 1.71 | 5830 and 6030 | 5700 and 5920 | – | – | 87.5 (inactive) | – | – |
| CCCCC[C@H](O)/C=C/[C@@H]1[C@@H](CC(=O)CCCCC(=O)O)[C@@H](O)C[C@H]1O | – | – | – | 0.992 (inactive) and 0.934 (inactive) | 1.02 and 1.32 | 5930 and 6160 | 5980 and 6600 | – | – | 129 (inactive) | – | – |
| CC/C=C\C/C=C\C/C=C\C/C=C\C/C=C\C/C=C\CCC(=O)O[C@H](COCCCCCCCCCCCCCCCC)COP(=O)([O-])OCC[N+](C)(C)C | – | – | – | 1.06 (inactive) | 1.37 | 5710 | 5380 | – | – | 68.5 (inactive) | – | – |
| CCCCCCCCCCCCCCCC(=O)C1=C(O)C(CO)OC1=O (configuration not stated) | – | – | – | 0.877 (inactive) | 0.963 | 5220 | 5960 | – | – | 98.2 (inactive) | – | – |
| C[N+]1(C)C[C@@H](O)C[C@H]1C(=O)[O-] | – | – | – | 0.868 (inactive) | 1.07 | 8350 | 9610 | – | 28.3% (inactive) | 7 (inactive) | 117% (inactive) | 106% |
| CCCCCCCC/C=C\CCCCCCCC(=O)OCC(CO)OC(=O)CCCCCCC/C=C\CCCCCCCC (configuration not stated) | – | – | – | 1.01 (inactive) | 1.34 | 5020 | 4970 | – | – | 88.4 (inactive) | – | – |
| CCCCCC(=O)/C=C/[C@@H]1[C@@H](C/C=C\CCCC(=O)O)[C@@H](O)C[C@H]1O | – | – | – | 1.04 (inactive) | 1.11 | 6170 | 5940 | – | – | 66.1 (inactive) | – | – |
| c1ccc2c(c1)CCCc1cc(NCCN3CCOCC3)nnc1-2 | – | – | – | 0.801 (inactive) | 2.12 | 7290 | 9100 | – | 77.5% (active) | 2.75 (inactive) | 74.6% (inactive) and 80.6% (inactive) | 105% and 79% |
| CCCCC[C@H](O)/C=C/[C@@H]1[C@H](C/C=C\CCCC(=O)O)[C@@H](O)C[C@H]1O | – | – | – | 0.908 (inactive) and 0.973 (inactive) | 1.37 and 1.68 | 6000 and 5340 | 6610 and 5490 | – | – | 105 (inactive) | – | – |
| CCCCCCCCCCCCCCCCOC[C@H](COP(=O)([O-])OCC[N+](C)(C)C)OC(=O)NC | – | – | – | 0.941 (inactive) and 0.889 (inactive) | 1.15 and 1.06 | 5360 and 4990 | 5690 and 5620 | – | – | 80.6 (inactive) | – | – |
| CCCCCCCCCC(=O)OCC(CO)OC(=O)CCCCCCCCC (configuration not stated) | – | – | – | 1.02 (inactive) | 0.801 | 4940 | 4860 | – | – | 93.4 (inactive) | – | – |
| COc1c(O[C@@H]2O[C@H](CO)[C@@H](O)[C@H](O)[C@H]2O)cc2c(c1OC)-c1ccc(SC)c(=O)cc1C(NC(C)=O)CC2 (some centres not stated) | – | – | – | 0.892 (inactive) | 1.15 | 8970 | 10100 | – | 56.6% (active) | 8.17 (inactive) | 68.6% (inactive) and 75.2% (inactive) | 120% and 78% |
